The source of these data is PubChem BioAssay (EPA / NIEHS).

Molecules are shown by their SMILES. Values joined by “and” are separate entries in the source; they are usually repeats but may differ in a detail not shown here. Identical values can stand only once. Results filed as inconclusive are left out. Active and inactive are the calls of the source. Rule for the calls, unless noted: active = hit-call score of the fitted dose curve at least 0.9, where 1 is the maximum; inactive = score below 0.9.

One test concerns TTR (gene 7276). Nature of the test: CCTE_GLTED_hTTR_0.125uM: CCTE's human Transthyretin (hTTR) Inhibition Assay, with 0.125uM TTR, Great Lakes Toxicology and Ecology Division (GLTED) Lab (AID 2284431).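 Note: hits lower the fluorescence signal relative to DMSO baseline.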 Summed up: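 TTR 0.125uM + test chemical, 2 h; ANSA probe displacement; ex 380/em 475 fluorescence; signal loss vs DMSO control.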
Test [1] is described as follows: CCTE_Padilla_ZF_Score.Blood_pooling: CCTE's 144 Hour Post-fertilization zebrafish Assay Score for Blood Pooling, Padilla Lab (AID 2284415). The protocol: CCTE_Padilla_ZF_Phenotype_Score is a whole embryo, multiplexed assay using zebrafish ova exposed for 144 hours post fertilization on a 96-well plate.CCTE_Padilla_ZF_Score.Blood_pooling is one of one assay component(s) measured or calculated from the CCTE_Padilla_ZF_Phenotype_Score assay. It is designed to make measurements of zebrafish development as detected with brightfield microscopy of developing zebrafish embryos.Data from the assay component CCTE_Padilla_ZF_Score.Blood_pooling was analyzed into 1 assay endpoints. This assay endpoint, CCTE_Padilla_ZF_Score.Blood_pooling, was analyzed in the positive analysis fitting direction relative to DMSO as the negative control and baseline of activity. Using a type of viability reporter, gain-of-signal activity can be used to understand changes in developmentals as they relate to the whole embryo. To generalize the intended target to other relatable targets, this assay endpoint is annotated to the zebrafish development intended target family, where the subfamily is swim bladder morphogenesis.
Zebrafish husbandry: Wild type adult zebrafish (Danio rerio; undefined outbred stock obtained from Aquatic Research Organisms, Hampton, NH, 03842) were housed in an AAALAC-approved animal facility at 28C with a 14:10 h light: dark cycle (lights on at 08:30 h). Adult fish (2-3 females per male; density = 15-20 adults per tank) were kept in one of several 9-liter (L) flow-through colony tanks (Aquaneering Inc., San Diego, CA). All adults in a colony tank were placed in a 2 L (static) breeding tank (Aquatic Habitats, Apopka, FL) one hour prior to light onset. Typically, adults from two to three colony tanks were mated on the same day. Two hours after light onset the adults were returned to the colony tank. All embryos were gathered from each breeder tank, pooled, and placed in a 28C water bath for 2 h, followed by two washes with 0.06% bleach (v/v) in 10% Hanks' Balanced Salt Solution (13.7 mM NaCl 0.54 mM KCl, 25 uM Na2HPO4, 130 uM CaCl2 100 um MgSO4 and 420 um NaHCO3,), hereafter referred to as Hanks' solution, for 5 min in order to remove any residual bacteria or fungi. Immediately following washing, the embryos were examined, and healthy embryos were separated from dead or unfertilized eggs and moved into fresh Hanks'. Chemical exposures: Zebrafish embryos were exposed in 96-well plates. Between 6- and 8-hours post fertilization (hpf), healthy embryos (with chorions) were transferred, one embryo per well, into 96 well (0.5 mL) microtiter plates (Cell Culture-Treated, Flat-Bottom Microplate 96 well [Corning Costar, Kennebunk, ME; Cat 09-761-145]) filled with 200 uL of Hanks' solution. A random number generator was used to assign the order in which the rows of embryos were plated in 96 well plates each week. After plating, the embryos were dosed with 0.8 uL of the chemical dosing solution then immediately sealed with AlumaSeal II (Excel Scientific Inc, Victorville, CA) to prevent volatilization of the chemicals, and then placed in a leakproof secondary container. These containers were placed in an incubator maintained on a 14:10 h light: dark cycle at 26C for rearing. On 5 dpf, live larvae were gently moved out of the plate with test chemicals and into a new 96 well mesh plate (Millipore Corp., Bedford, MA) with just the Hanks' solution. Once within the mesh well plate, the animals were rinsed with 400 uL of fresh Hanks' three times, and then the plates were covered with a non-adhesive material (Microseal A, BioRad, Hercules, CA), plate lid added, and then plate sides wrapped in Parafilm (PM992, Bermis Company, Neenah, WI), and returned to the incubator. […]

A short description of test [2]: CCTE_Padilla_ZF_Score.Any: CCTE's 144 Hour Post-fertilization zebrafish Assay Score for Any Mortality or Malformation, Padilla Lab (AID 2284416). Summed up: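 Wild-type zebrafish embryos with chorions, one per well in 10% Hanks' from 6–8 hpf, dosed in sealed plates at 26 C, 14:10 h light:dark; rinsed at 5 dpf; blinded scoring at 6 dpf for death or malformation, versus DMSO.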

Test [3] concerns Brachyury (BRA) Protein Expression, TBXT (gene 6862). Nature of the test: CCTE_Deisenroth_DEVTOX-GLR_Endo_BRA: CCTE's DevTox GLR-Endo Assay Evaluation of Brachyury (BRA) Protein Expression, Deisenroth Lab (AID 2284417). A digest of the protocol:
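Read-out: BRA+ cell count divided by total cell count by high-content imaging (5 fields per well), expressed relative to 0.2% DMSO solvent control. RUES2-GLR cells dosed twice over a 48 h differentiation; concentrations 1 nM - 200 uM.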

The nature of test [4]: CCTE_Deisenroth_DEVTOX-GLR_Endo_CellCount: Viability Assessment in CCTE's DevTox GLR-Endo Assay, Deisenroth Lab (AID 2284420). A digest of the protocol:
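Nuclei counted by fluorescence microscopy as a surrogate for cell number, expressed as percent change relative to 0.2% DMSO control. Human RUES2-GLR cells, 48 h differentiation, dosed twice; 1 nM - 200 uM series.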

The test system of test [5] is SRY-box transcription factor 17 (SOX17) Protein Expression, Deisenroth Lab, SOX17 (gene 64321). Nature of the test: CCTE_Deisenroth_DEVTOX-GLR_Pluri_SOX17: CCTE's DevTox GLR-Pluri Assay Evaluation of SRY-box transcription factor 17 (SOX17) Protein Expression, Deisenroth Lab (AID 2284427; active = hit-call score of the fitted dose curve at least 0.9, where 1 is the maximum). Summed up:
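Readout: percent SOX17+ cells (SOX17+ count/cell count) by high-content imaging of an inducible fluorescent reporter, corrected for 0.2% DMSO solvent control. RUES2-GLR cells, 48 h differentiation, dosed twice at 24 h intervals, 1 nM - 200 uM.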

Test [6] deals with SRY-box transcription factor 2 (SOX2) Protein Expression, Deisenroth Lab, SOX2 (gene 6657). Briefly: CCTE_Deisenroth_DEVTOX-GLR_Pluri_SOX2: CCTE's DevTox GLR-Pluri Assay Evaluation of SRY-box transcription factor 2 (SOX2) Protein Expression, Deisenroth Lab (AID 2284428). Summed up:
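RUES2-GLR (human pluripotent), 48 h post-dosing, 2 exposures q24h, 1 nM–200 uM 10-pt. Fixed, nuclear dye, high-content imaging 5 fields/well. Endpoint: % SOX2+ cells (SOX2+/total count) vs 0.2% DMSO; n≥4.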

Test [7] relates to Brachyury (BRA) Protein Expression, Deisenroth Lab, TBXT (gene 6862). Briefly: CCTE_Deisenroth_DEVTOX-GLR_Pluri_BRA: CCTE's DevTox GLR-Pluri Assay Evaluation of Brachyury (BRA) Protein Expression, Deisenroth Lab (AID 2284429; active = hit-call score of the fitted dose curve at least 0.9, where 1 is the maximum). A digest of the protocol: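 Percent BRA+ cells (BRA+ count over total cells) by high-content imaging of fixed RUES2-GLR cultures, corrected by 0.2% DMSO control. Cells received two doses over 48-hour differentiation, 1 nM–200 uM, n=4 experiments.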

Test [8] in a line: CCTE_Deisenroth_DEVTOX-GLR_Pluri_CellCount: Viability Assessment in CCTE's DevTox GLR-Pluri Assay Evaluation of Total Cell Counts, Deisenroth Lab (AID 2284430). Summed up:
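Cytotoxicity readout: fluorescent nuclei counts by high-content imaging, expressed as percent change relative to 0.2% DMSO. Human RUES2-GLR pluripotent line differentiated 48 h, dosed twice at 24-h intervals across 1 nM - 200 uM (10 points).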

Usually AC50 stands for the concentration giving half of the maximal activity seen. As for `CC(c1ccc(O)cc1)(c1ccc(O)cc1)c1ccc(O)cc1`, the AC50 in the test on TTR (gene 7276) was 1.48 µM (active).

As to `O=S(=O)(O)C(F)(F)C(F)(F)C(F)(F)C(F)(F)C(F)(F)C(F)(F)F`, the result in test [1] was inactive. Besides, the AC50 in [2] was 36.4 µM (active) and 34.4 µM (active); with TTR (gene 7276), 0.0856 µM (active).

In the case of `O=C(O)C(F)(F)C(F)(F)C(F)(F)C(F)(F)C(F)(F)C(F)(F)C(F)(F)C(F)(F)C(F)(F)F`, the call in test [1] was inactive. Besides, the AC50 in test [2] was 10.7 µM (active); with TTR (gene 7276), 0.646 µM (active).

Regarding `NS(=O)(=O)C(F)(F)C(F)(F)C(F)(F)C(F)(F)C(F)(F)C(F)(F)C(F)(F)C(F)(F)F`, in test [1], the call was inactive. The AC50 in [2] is 0.747 µM (active); with TTR (gene 7276), 0.683 µM (active).

In the case of `Cc1cc(-c2ccc(N)c(C)c2)ccc1N`, in the test on TTR (gene 7276), the AC50 is 92.7 nM (active) and 178 nM (active).

On to `O=NN(c1ccccc1)c1ccccc1`, for which the half-maximal activity concentration (AC50) in the test on TTR (gene 7276) is 14.2 µM (active).

As to `CCC(C)c1cc([N+](=O)[O-])cc([N+](=O)[O-])c1O` (stereo not given), the AC50 in the test on TTR (gene 7276) was 0.0883 µM (active).

Consider `O=C(O)C(F)(F)C(F)(F)C(F)(F)C(F)(F)C(F)(F)F`, for which the result in [1] and in test [2] was inactive. The AC50 in the test on TTR (gene 7276) was 1.92 µM (active).

Turning to `O=C(O)C(F)(F)C(F)(F)C(F)(F)C(F)(F)C(F)(F)C(F)(F)C(F)(F)C(F)(F)F`, in test [1], the result was inactive. The AC50 in [2] is 29.1 µM (active); in the test on TTR (gene 7276), 0.21 µM (active).

`Cc1cc(O)ccc1Cl`: in the test with TTR (gene 7276), the AC50 is 20.5 µM (active).

In the case of `Oc1ccc(C(c2ccc(O)cc2)(C(F)(F)F)C(F)(F)F)cc1`, the AC50 with TTR (gene 7276) is 2.53 µM (active).

Regarding `CC1=C2C[C@H]3[C@@H](CC=C4C[C@@H](O)CC[C@@]43C)[C@@H]2CC[C@]12O[C@@H]1C[C@H](C)CN[C@H]1[C@H]2C`, the molecule was called inactive in test [3], in [4], in test [5], in test [6], in test [7] and in [8].

`CCCCCCCCCc1ccc(O)cc1`: the concentration at half-maximal activity (AC50) in the test with TTR (gene 7276) is 3.03 µM (active).

Regarding `C=CC(N)=O`, the call in [3], in test [4], in test [5], in [6], in test [7] and in test [8] was inactive.

As for `Clc1ccc(C(Cl)(Cl)Cl)cc1`, the AC50 with TTR (gene 7276) is 1.04 µM (active).

For `CC(C)(c1ccccc1)c1ccc(O)cc1`, in the test on TTR (gene 7276), the AC50 is 0.888 µM (active).

Consider `CCC(C)(c1ccc(O)cc1)c1ccc(O)cc1`, for which the AC50 in the test with TTR (gene 7276) was 9.26 µM (active).

With `O=S(=O)(O)C(F)(F)C(F)(F)C(F)(F)C(F)(F)F`, the call in [1] and in test [2] was inactive. Moreover, the AC50 with TTR (gene 7276) was 2.08 µM (active).
